Results filed as inconclusive are left out. A number with no mark means an inactive call. Calls of active or inactive are those of the source. Calls follow the shape of the dose curve; as a rule, active = well fitted cell-killing curve with a large enough effect; inconclusive = small, poorly fitted or top-dose-only effect, or effect the other way; inactive = flat fitted curve, though single readings scatter.
tested on: PA-1; assay: Primary qHTS to identify gynecologic anti-cancer compounds using libraries of approved drugs and bioactive compounds (AID 1345084); conditions: Gynecologic cancer cell panel viability, ATPlite luminescence, 48 h; series mostly up to 57.5 µM; activity change, negative = cytotoxicity: at the top concentration; also: nearly all actives have a fitted effect of over 55% in size
How it was run: (§1)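 Measured: luminescence after ATPlite addition (15 min, RT). Exposure: 48 h, 37 C, 5% CO2.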
% is scaled to controls: 0 for no effect and ±100 for the full control effect; potency is read from the fitted curve at half-maximal effect.

Compound	activity change, negative = cytotoxicity	Potency
O=C(O)/C=C/c1cc2c(cc1O[C@@H]1O[C@H](CO)[C@@H](O)[C@H](O)[C@H]1O)OCO2	1.22% [at 38.5 µM]	–
CC(C)O[C@@H]1O[C@H](CO)[C@@H](O)[C@H](O)[C@H]1O	4.27%	–
CC1=C2C3OC(=O)C(C)C3(O)CCC2(C)CCC1O (stereo not given)	3.66%	–
COC(=O)CC1CC(c2ccc(O)cc2)=NO1 (stereo not given)	-20.4%	–
CC(=O)C12OC(C)(C)OC1CC1C3CCC4=CC(=O)C=CC4(C)C3(F)C(O)CC12C (stereo not given)	-5.13%	–
C[C@H]1O[C@@H](O[C@H]2CC[C@@]3(C)C(CC[C@]4(C)C3CC=C3C5CC(C)(C)CC[C@]5(C(=O)O)CC[C@]34C(=O)O)C2(C)C)[C@H](O)[C@@H](O)[C@@H]1O (stereo not given in full)	-3.75% [at 25.3 µM]	–
C=C1CCC2C(C)(C(=O)OC)CCCC2(C)C1CCC(C)CC(=O)O (stereo not given)	4.99% [at 38.5 µM]	–
COc1ccccc1Oc1ccc(N(Cc2cccnc2)S(=O)(=O)CC(F)(F)F)cc1	1.89%	–
COc1ccc(Cl)c(Nc2nc3ccccc3nc2NS(=O)(=O)c2cccc(NC(=O)C(C)(C)N)c2)c1	-26.4%	–
COC(=O)C1=CO[C@@H](O[C@@H]2O[C@H](CO)[C@@H](O)[C@H](O)[C@H]2O)[C@H]2[C@@H]1C=C[C@@]21C=C([C@H](C)O)C(=O)O1	19.1% [at 25.3 µM]	–
CC1(C)CC2=C3C=CC4C5(C)CCC(O)C(C)(C)C5CCC4(C)C3(C)CCC2(C)C(O)C1 (stereo not given)	-0.992% [at 25.3 µM]	–
O=C(O)c1ccc(OC2OC(CO)C(O)C(O)C2O)cc1 (stereo not given)	11.4%	–
CC(C)CN(C[C@@H](O)[C@H](Cc1ccccc1)NC(=O)O[C@@H]1CO[C@H]2OCC[C@H]21)S(=O)(=O)c1ccc(N)cc1	4.37%	–
C=C1C[C@]23C[C@H]1CC[C@H]2[C@@]1(C)CCC[C@@]2(C)C(=O)O[C@@H]([C@@H]3O)[C@@H]12	-3.01% [at 38.5 µM]	–
CC(=O)O[C@H]1C[C@@]2(C)[C@@H](CC[C@H]3[C@@]4(C)C=CC(=O)[C@@H](C)[C@@H]4[C@H](O)C(=O)[C@@]32C)/C1=C(/CCC=C(C)C)C(=O)O	-35.9% [at 25.3 µM]	–
COC(=O)N[C@H](C(=O)N1[C@@H]2CC[C@@H](C2)[C@H]1c1nc2ccc(-c3ccc4c(c3)C(F)(F)c3cc(-c5cnc([C@@H]6CCC7(CC7)N6C(=O)[C@@H](NC(=O)OC)C(C)C)[nH]5)ccc3-4)cc2[nH]1)C(C)C	8.35% [at 25.3 µM]	–
COc1ccc(C2(O)c3ccccc3NC(=O)C2O)cc1 (stereo not given)	8.41%	–
O=C(CN1C(=O)C2(CCCC2)NCC1c1cc(F)cc(F)c1)Nc1ccc2c(c1)CC1(C2)C(=O)Nc2ncccc21 (stereo not given)	3.52%	–
C=C1C(=O)OC2CC3(C)C(CC12)C(C)=CC(O)C3OC(C)=O (stereo not given)	4.71% [at 38.5 µM]	–
C[C@@H]1O[C@@H](O[C@H]2[C@H](OC(=O)[C@]34CCC(C)(C)C[C@H]3C3=CCC5[C@@]6(C)C[C@H](O)[C@H](O[C@@H]7O[C@H](CO)[C@@H](O[C@H]8OC[C@](O)(CO)[C@H]8O)[C@H](O)[C@H]7O)[C@@](C)(CO)C6[C@H](O)C[C@@]5(C)[C@]3(C)C[C@H]4O)OC[C@H](O)[C@@H]2O)[C@H](O)[C@H](O)[C@H]1O[C@@H]1OC[C@@H](O)[C@H](O[C@@H]2OC[C@](O)(CO)[C@H]2O)[C@H]1O (stereo not given in full)	18.7% [at 6.55 µM]	–
O=C(O)[C@H](Cc1ccc(Nc2nccc3ccncc23)cc1)NC1=C(Br)C(=O)C12CCCCC2	-9.27%	–
CC(C)C(C(=O)N(C)C(C)C(N)=O)N(C)C(=O)C1CCCN1C(=O)/C=C/C=C/C(O)C(C)O (stereo not given)	0.381% [at 25.3 µM]	–
Nc1nc2c(c(=O)[nH]1)C[C@@H](CCc1ccc(C(=O)N[C@@H](CCC(=O)O)C(=O)O)cc1)CN2	–	282 nM (active)
CC1(O)CCCC2(C)C1CCC13CC(CO)C(CCC12)C3 (stereo not given)	24.3%	–
CC(=O)/C=C/[C@H]1[C@](C)(O)[C@@H](O)[C@H](OC(C)=O)C2C(C)(C)CCC[C@@]21C (stereo not given in full)	15.8% [at 38.5 µM]	–
C=C(C(=O)OC)C1C(O)CC2(C)C(=O)CCC(O)(CO)C2C1O (stereo not given)	25.6% [at 38.5 µM]	–

tested on: SKOV3; assay: as above; conditions: Gynecologic cancer cell panel viability, ATPlite luminescence, 48 h; series mostly up to 57.5 µM; activity change, negative = cytotoxicity: at the top concentration
How it was run: as §1

Compound	activity change, negative = cytotoxicity
COC(=O)CC(C)(O)CC(=O)OCc1ccc(O[C@@H]2O[C@H](CO)[C@@H](O)[C@H](O)[C@H]2O)cc1 (stereo not given in full)	12.3% [at 25.3 µM]
CC[C@@H](O)C[C@@H]1C(C)=C[C@@H]2CCCC[C@@H]2[C@@]1(C)C(=O)O	-3.44%
C=C1CCC2C(C)(C(=O)O)CCCC2(C)C1CC/C(=C\CO)CO (stereo not given)	0.128% [at 38.5 µM]
Cc1oc2ccccc2c1CNC(=O)NCc1cccs1	0%
CCC(C)C(=O)OC1CC(C)C=C2C=CC(C)C(CCC(O)CC(O)CC(=O)O)C21 (stereo not given)	-10.2% [at 25.3 µM]
C[C@]12C=C[C@@]3(CCC4[C@](C)(CO)CCC[C@@]4(C)C3CC1)C2 (stereo not given in full)	11.9%
CC(C)CC1NC(=O)C(C)NC(=O)C(CC(C)C)OC(=O)CCCNC1=O (stereo not given)	0% [at 38.5 µM]
COC1/C=C/C(C)(O)C(SCC(N)C(=O)O)CC(=O)OC(C)C(C)CC/C=C/1C (stereo not given)	26.5% [at 25.3 µM]
CC/C=C\CC1C(=O)C=CC1(CCCCCCCC(=O)O)OC(C)=O (stereo not given)	-2.58% [at 38.5 µM]
CC1OC(OC2C(C)OC(OC3C(O)C(CO)OC(O[C@H]4CC[C@@]5(C)C(CC[C@]6(C)C5CC=C5C7[C@@H](C)[C@H](C)CC[C@]7(C(=O)O)CC[C@]56C(=O)O)C4(C)C)C3O)C(O)C2O)C(O)C(O)C1O (stereo not given in full)	-6.75% [at 11.6 µM]
C[C@@H]1O[C@@H](OC[C@H]2O[C@@H](OC(CCCCc3ccc(O)cc3)CCc3ccc(O)cc3)[C@H](O)[C@@H](O)[C@@H]2O)[C@H](O)[C@H](O)[C@H]1O (stereo not given in full)	-1.8% [at 25.3 µM]
CC(c1ncncc1F)C(O)(Cn1cncn1)c1ccc(F)cc1F (stereo not given)	10.2%
CC1(C=O)CC[C@]2(C(=O)O[C@@H]3O[C@H](CO)[C@@H](O)[C@H](O)[C@H]3O)CC[C@]3(C)C(=CCC4[C@@]5(C)C[C@H](O)[C@H](O[C@@H]6OC[C@@H](O)[C@H](O)[C@H]6O)[C@@](C)(CO)C5CC[C@]43C)C2C1 (stereo not given in full)	1.41% [at 11.6 µM]
O=C(O)/C=C/c1cc2c(cc1O[C@@H]1O[C@H](CO)[C@@H](O)[C@H](O)[C@H]1O)OCO2	23.1% [at 38.5 µM]
CC(C)O[C@@H]1O[C@H](CO)[C@@H](O)[C@H](O)[C@H]1O	0.413%
CC1=C2C3OC(=O)C(C)C3(O)CCC2(C)CCC1O (stereo not given)	0%
COC(=O)CC1CC(c2ccc(O)cc2)=NO1 (stereo not given)	-1.22%
CC(=O)C12OC(C)(C)OC1CC1C3CCC4=CC(=O)C=CC4(C)C3(F)C(O)CC12C (stereo not given)	21.4%
C[C@H]1O[C@@H](O[C@H]2CC[C@@]3(C)C(CC[C@]4(C)C3CC=C3C5CC(C)(C)CC[C@]5(C(=O)O)CC[C@]34C(=O)O)C2(C)C)[C@H](O)[C@@H](O)[C@@H]1O (stereo not given in full)	-5.73% [at 25.3 µM]
C=C1CCC2C(C)(C(=O)OC)CCCC2(C)C1CCC(C)CC(=O)O (stereo not given)	4.29% [at 38.5 µM]

Compound	activity change, negative = cytotoxicity
COc1ccccc1Oc1ccc(N(Cc2cccnc2)S(=O)(=O)CC(F)(F)F)cc1	9.11%
COc1ccc(Cl)c(Nc2nc3ccccc3nc2NS(=O)(=O)c2cccc(NC(=O)C(C)(C)N)c2)c1	-11%
COC(=O)C1=CO[C@@H](O[C@@H]2O[C@H](CO)[C@@H](O)[C@H](O)[C@H]2O)[C@H]2[C@@H]1C=C[C@@]21C=C([C@H](C)O)C(=O)O1	-2.4% [at 25.3 µM]
CC1(C)CC2=C3C=CC4C5(C)CCC(O)C(C)(C)C5CCC4(C)C3(C)CCC2(C)C(O)C1 (stereo not given)	9.27% [at 25.3 µM]
O=C(O)c1ccc(OC2OC(CO)C(O)C(O)C2O)cc1 (stereo not given)	-1.88%
CC(C)CN(C[C@@H](O)[C@H](Cc1ccccc1)NC(=O)O[C@@H]1CO[C@H]2OCC[C@H]21)S(=O)(=O)c1ccc(N)cc1	7.15%
C=C1C[C@]23C[C@H]1CC[C@H]2[C@@]1(C)CCC[C@@]2(C)C(=O)O[C@@H]([C@@H]3O)[C@@H]12	-0.532% [at 38.5 µM]
CC(=O)O[C@H]1C[C@@]2(C)[C@@H](CC[C@H]3[C@@]4(C)C=CC(=O)[C@@H](C)[C@@H]4[C@H](O)C(=O)[C@@]32C)/C1=C(/CCC=C(C)C)C(=O)O	-12.1% [at 25.3 µM]
COC(=O)N[C@H](C(=O)N1[C@@H]2CC[C@@H](C2)[C@H]1c1nc2ccc(-c3ccc4c(c3)C(F)(F)c3cc(-c5cnc([C@@H]6CCC7(CC7)N6C(=O)[C@@H](NC(=O)OC)C(C)C)[nH]5)ccc3-4)cc2[nH]1)C(C)C	-7.81% [at 25.3 µM]
COc1ccc(C2(O)c3ccccc3NC(=O)C2O)cc1 (stereo not given)	-7.88%
O=C(CN1C(=O)C2(CCCC2)NCC1c1cc(F)cc(F)c1)Nc1ccc2c(c1)CC1(C2)C(=O)Nc2ncccc21 (stereo not given)	-1.93%
C=C1C(=O)OC2CC3(C)C(CC12)C(C)=CC(O)C3OC(C)=O (stereo not given)	11.4% [at 38.5 µM]
C[C@@H]1O[C@@H](O[C@H]2[C@H](OC(=O)[C@]34CCC(C)(C)C[C@H]3C3=CCC5[C@@]6(C)C[C@H](O)[C@H](O[C@@H]7O[C@H](CO)[C@@H](O[C@H]8OC[C@](O)(CO)[C@H]8O)[C@H](O)[C@H]7O)[C@@](C)(CO)C6[C@H](O)C[C@@]5(C)[C@]3(C)C[C@H]4O)OC[C@H](O)[C@@H]2O)[C@H](O)[C@H](O)[C@H]1O[C@@H]1OC[C@@H](O)[C@H](O[C@@H]2OC[C@](O)(CO)[C@H]2O)[C@H]1O (stereo not given in full)	13.1% [at 6.55 µM]
O=C(O)[C@H](Cc1ccc(Nc2nccc3ccncc23)cc1)NC1=C(Br)C(=O)C12CCCCC2	-2.18%
CC(C)C(C(=O)N(C)C(C)C(N)=O)N(C)C(=O)C1CCCN1C(=O)/C=C/C=C/C(O)C(C)O (stereo not given)	14.5% [at 25.3 µM]
Nc1nc2c(c(=O)[nH]1)C[C@@H](CCc1ccc(C(=O)N[C@@H](CCC(=O)O)C(=O)O)cc1)CN2	23.9%
CC1(O)CCCC2(C)C1CCC13CC(CO)C(CCC12)C3 (stereo not given)	-0.109%
CC(=O)/C=C/[C@H]1[C@](C)(O)[C@@H](O)[C@H](OC(C)=O)C2C(C)(C)CCC[C@@]21C (stereo not given in full)	31% [at 38.5 µM]
C=C(C(=O)OC)C1C(O)CC2(C)C(=O)CCC(O)(CO)C2C1O (stereo not given)	11% [at 38.5 µM]

— PubChem BioAssay (NCATS)
